Tb PYK inh: qHTS of Trypanosoma Brucei Inhibitors; Potency, µM (doses to about 76.8 µM), actives largely listed as inhibitors; TbPYK enzyme, Kinase-Glo Plus ATP luminescence, 45 min; hit rate 0.12% among 410,000; active = well fitted curve in the direction sought with a large enough effect; inconclusive = small, poorly fitted or top-dose-only effect, or another doubt; inactive = no such curve, though single readings can be large; an effect the other way counts as inactive or inconclusive; note: nearly all actives have a fitted effect of over 50% in size
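Screened from lowest to highest concentration, compounds were pinned into TbPYK/substrate mixtures, and ADP (130 uM final) was added. Plates sat at room temperature for 45 min prior to Kinase-Glo Plus detection by luminescence.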
Shiga inhibitor: A qHTS for Small Molecule Inhibitors of Shiga Toxin. AID 2315, 2010. hit rate 9.2% among 290,000. inhibition, % at 38.7 µM. Vero cells, Shiga toxin protein synthesis inhibition reporter; in the data active = inhibition mostly above about 28%, no sharp cut-off; inactive = mostly below about 43%
LmPK inhibitor: qHTS Assay for Inhibitors of Leishmania Mexicana Pyruvate Kinase (LmPK); Q27686; purified LmPK, Kinase-Glo ATP luminescence, 1 h; Potency, µM (highest dose often 57.5 µM), usual class: inhibitors; hit rate 0.37% among 290,000; active = well fitted curve in the direction sought with a large enough effect; inconclusive = small, poorly fitted or top-dose-only effect, or another doubt; inactive = no such curve, though single readings can be large; an effect the other way counts as inactive or inconclusive
Target sequence (Q27686 whole entry, looked up): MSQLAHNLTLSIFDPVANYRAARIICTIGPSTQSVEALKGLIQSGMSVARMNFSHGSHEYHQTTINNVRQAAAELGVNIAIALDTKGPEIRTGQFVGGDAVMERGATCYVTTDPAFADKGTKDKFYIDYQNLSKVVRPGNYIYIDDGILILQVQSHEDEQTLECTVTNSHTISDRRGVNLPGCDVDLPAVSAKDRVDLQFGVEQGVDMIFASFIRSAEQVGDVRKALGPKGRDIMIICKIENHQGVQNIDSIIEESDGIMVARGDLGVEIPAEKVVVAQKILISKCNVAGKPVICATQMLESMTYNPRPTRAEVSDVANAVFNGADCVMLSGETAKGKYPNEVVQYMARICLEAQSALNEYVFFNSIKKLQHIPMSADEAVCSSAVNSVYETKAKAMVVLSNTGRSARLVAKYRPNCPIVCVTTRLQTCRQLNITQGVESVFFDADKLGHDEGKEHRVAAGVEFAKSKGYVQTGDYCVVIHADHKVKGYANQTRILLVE
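Purified LmPK (0.1 nM) with 0.5 mM PEP and 0.1 mM ADP in imidazole buffer pH 7.2 with MgCl2/KCl, 1 h at room temperature. ATP formed was read by luciferase luminescence and normalized to no-enzyme and uninhibited controls.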
NS1 inh: qHTS Assay for Inhibitors of Influenza NS1 Protein Function. Potency, µM (titrated, usually from 46.1 µM). hit rate 0.4% among 270,000. AID 2326, 2010; note: actives are rising curves; nearly all actives have a fitted effect of over 50% in size
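OD600 was taken as the measure of yeast growth restored by compound in an NS1-expressing S. cerevisiae strain. Cells had been washed out of glucose medium and diluted 1:100 into galactose -URA medium, pH 6.0.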
SARS PLP yeast: qHTS of Yeast-based Assay for SARS-CoV PLP; S. cerevisiae expressing SARS-CoV PLpro, growth rescue; Potency, µM (series often up to 32.9 µM), most hits filed as activators; hit rate 0.19% among 330,000; note: nearly all actives have a fitted effect of over 55% in size
CHX counter: Cycloheximide Counterscreen for Small Molecule Inhibitors of Shiga Toxin; cell reporter, cycloheximide protein synthesis inhibition counterscreen; max response, %; hit rate 12% among 300,000; AID 2314, 2010; in the data active = max response mostly above about 13%, no sharp cut-off; inactive = mostly below about 14%; note: read at 38.3 µM for the half of the compounds with a filed dose
NS1 inh valid: Assay for Inhibitors of Influenza NS1 Protein Function: Hit Validation; 1,400 tested, under 10 active; activity change, negative = inhibition, % at 32.9 µM; AID 492980, 2010; influenza NS1 function cell assay, 15-point titration; shares compounds with NS1 inh
PR8 titer: Assay for Inhibitors of Influenza NS1 Protein Function: Influenza virus replication assay in MDCK cells infected with virus A/PR/8/34. AID 504647, 2011. virus titer (log TCID50), log10 TCID50 at 5 µM. shares compounds with NS1 inh. MDCK infected influenza A/PR/8/34, virus titer TCID50; hits give low values. hit rate 30% among 95; call rule not given here
A number is an active result; . = inactive; ? = inconclusive; / = no result given. Only a selection was taken, and hits are over-represented in it overall. Unless noted, calls come from the whole dose curve.

SMILES	Tb PYK inh	Shiga inhibitor	LmPK inhibitor	NS1 inh	SARS PLP yeast	CHX counter	NS1 inh valid	others
O=S(=O)(Nc1cccc(-c2cn3cccnc3n2)c1)c1ccc(-c2ccccc2)cc1	.	.	.	11.2µM	.	.	.
COc1ccc(N(CC(=O)NCCC(C)C)C(=O)c2snc(C(=O)NC3CCCCC3)c2N)c(OC)c1	.	.	.	13µM	.	.	.
CC(=O)N=c1n(C)c2ccccc2n1CCOc1ccccc1	.	.	.	?	.	.	.
COc1ccccc1NC(=O)CSc1nc(O)cc(=O)n1-c1ccccc1OC	.	.	.	10µM	.	.	.
CCOc1ccc(NC(=O)NCc2ccccn2)cc1	.	.	.	.	.	.	/
O=C1c2ccccc2NC(c2ccco2)N1O (stereo unspecified)	.	.	.	.	.	.	/
Cc1ccc(/C=N/NC(=O)c2cccc(NC(=O)c3ccccc3C)c2)o1	.	.	.	.	.	.	/
CN(C)S(=O)(=O)c1cccc(C(=O)OCC(=O)c2ccc3c(c2)NC(=O)CO3)c1	.	.	.	?	.	.	.
Cc1ccccc1Nc1nc(N)nc(CSCC(=O)Nc2cccc(Br)c2)n1	.	.	.	?	.	.	.
Cc1cc(C(=O)Nc2ccc(Cl)cc2)c(C)n1-c1ccccc1	.	.	.	.	.	.	/
COc1ccccc1-n1cc(-c2ccc(Br)cc2)[nH]c1=S	.	.	.	4.5µM	.	17	.
COc1ccc(NC(=O)CCS(=O)(=O)c2ccc3nc(C)sc3c2)cc1Cl	.	/	/	/	/	/	/
COc1ccc(-c2csc(NC(=O)c3ccc(S(=O)(=O)N4CCc5ccccc5C4)cc3)n2)c(OC)c1	.	.	.	13µM	.	.	.
CCN(Cc1cnn(C)c1)C(=O)c1ccc2nc(Cc3ccccc3F)oc2c1	.	/	/	/	/	/	/
Cc1nc(-c2ccc(Cl)cc2)sc1C1(C)CC(c2ccccc2Br)=NO1 (stereo unspecified)	.	/	/	/	/	/	/
COCCCNC(=O)Cn1cnc(C(=O)Nc2ccc(C)c(C)c2)n1	.	/	/	/	.	/	/
CCCC(c1nnnn1CCC(C)C)N1CCC(C(N)=O)CC1 (stereo unspecified)	.	.	.	1.12µM	.	.	.
CC12CCC(C(=O)N(CSC(=S)N/N=C\c3ccccc3Cl)C1=O)C2(C)C (stereo unspecified)	.	.	.	10µM	?	.	?	PR8 titer=6.5
CCC1(CC)NC(=O)N(CC(=O)OCn2nnc3ccccc3c2=O)C1=O	.	.	.	7.1µM	.	.	.
CCc1ccc(OC(C)C(=O)Nc2c(C(=O)c3ccccc3)oc3ccccc23)cc1 (stereo unspecified)	.	/	/	/	/	/	/
CCCCOc1cccc(C(=O)NNC(=S)NC2CCCCC2)c1	.	.	.	.	?	.	/
O=C1CC(c2ccccc2C(F)(F)F)c2c(c3ccccc3[nH]c2=O)O1 (stereo unspecified)	.	/	/	/	/	/	/
CC1CC1C(=O)N(C)CC(=O)Nc1ccccc1Br (stereo unspecified)	.	/	/	/	.	/	/
O=c1[nH]c(=S)n(-c2ccc(Br)cc2)c(O)c1C=Nc1ccc(N2CCOCC2)cc1	.	.	.	7.9µM	.	16	.
O=C(NN=C1CCCC1)c1ccccc1[N+](=O)[O-]	.	.	.	?	.	.	.
SMILES	Tb PYK inh	Shiga inhibitor	LmPK inhibitor	NS1 inh	SARS PLP yeast	CHX counter	NS1 inh valid	others
COc1ccc(C2CC(c3ccccc3Cl)Nc3ncnn32)cc1OC (stereo unspecified)	.	.	.	4.47µM	.	.	?
CCn1c2cc(C)sc2c2cnn(Cc3ccccc3F)c(=O)c21	/	.	/	/	/	.	/
CC(C)(C)NC(=O)c1ccccc1-c1nc2ccccc2s1	.	.	.	?	.	.	.	PR8 titer=.
CCc1ccccc1Nc1nc(N)nc(CSc2nnnn2C)n1	.	.	.	.	.	.	/
CCOC(=O)c1cc(-c2ccccc2)n(CCC(=O)NCCc2ccc(C)cc2)c1C	.	/	/	/	/	/	/
COc1ccccc1C(=O)NNC(=S)NC(=O)c1sc2ccccc2c1Cl	.	.	.	?	.	.	?
COc1cccc(CN(C(=O)CN2C(=O)c3ccccc3S2(=O)=O)C(C(=O)NCC2CCCO2)c2ccco2)c1 (stereo unspecified)	.	.	.	?	.	.	.
Cc1c(C)c2cc(Cl)c(OCC(=O)Nc3ccccn3)cc2oc1=O	.	/	/	/	/	/	/
Cc1cccc(Nc2n[nH]c(=S)s2)c1C	?	.	.	.	.	.	/
O=C(CSc1ccc(C(F)(F)F)cn1)Nc1ccccc1	.	.	.	.	.	.	/
CC(C)(C)N1C(=O)c2ccc(C(=O)Nc3ccc(-c4nc5ccccc5[nH]4)cc3)cc2C1=O	.	47	.	?	.	29	.
COc1ccc(C(=O)NC2CCCc3ccccc32)c(OC)c1OC (stereo unspecified)	.	.	.	.	.	.	/
Cc1ccc(CNC(=O)C2CC(c3ccc(C(F)(F)F)cc3)=NO2)o1 (stereo unspecified)	.	.	.	.	.	.	/
O=C(O)COc1ccccc1/C=N/NC(=O)CSc1nnc(SCc2cccc3ccccc23)s1	.	.	.	3.5µM	.	.	.	PR8 titer=7.5
CCC1c2ccc(C)n2CCN1C(=O)Nc1ccccc1OC (stereo unspecified)	.	29	.	16µM	.	15	.
Nc1c(-c2ccccc2Cl)cnn1-c1cccc([N+](=O)[O-])c1	/	.	.	.	.	.	/
COc1ccc(C(=O)NC(C)c2nc3ccccc3n2C)cc1OC (stereo unspecified)	.	.	.	.	.	.	/
COc1ccc(-n2c(SCC(=O)N3CCCCC3)nc(O)cc2=O)cc1	.	.	.	11µM	.	.	?	PR8 titer=.
Cc1cc(C)c2nc(NC(=O)c3cccc(S(=O)(=O)N4CCc5ccccc54)c3)sc2c1	.	.	.	18µM	.	.	.
O=C(Cn1c(=O)nc(-c2ccccc2F)c2cc(Cl)ccc21)N1CCN(c2ccccc2F)CC1	.	/	/	/	/	/	/
CC1(C)N=C(N)NC(Nc2ccc(Br)cc2)=N1	.	.	.	7.94µM	.	.	.
COc1ccc(NS(=O)(=O)c2cc(NC(=O)/C=C/c3cc(OC)ccc3OC)ccc2N2CCCCC2)cc1	.	.	.	10µM	.	.	.
Cc1cccc(NC(=O)NCCc2ccc(Cl)cc2)c1	.	.	.	.	.	.	/
COc1ccc2[nH]c(=O)c(CN(Cc3ccco3)Cc3nnnn3Cc3ccccc3)cc2c1	.	.	.	13µM	.	.	.
CCOC(=O)C1=C(CN2CCN(c3ccc(OC)cc3)CC2)NC(=O)NC1c1ccc(OC)cc1 (stereo unspecified)	.	/	/	/	/	/	/
COc1ccc(OC)c(-n2c(C)nc3cc(C(=O)O)ccc32)c1	.	.	.	14µM	.	.	.

Compound activity: PubChem, National Center for Advancing Translational Sciences (NCATS)
